Experimental data published in the supplement of paper PMC11732987, “Enantioselective OTUD7B fragment discovery through chemoproteomics screening and high-throughput optimisation” (Communications Chemistry, 2025).

Experiments:
Assay in all cases: log2 ratio of Biotin-Ahx-Ub-VS probe labelling (fragment/DMSO); higher = less target engagement (more negative = stronger competition), active = hit call of the paper (q ≤ 0.05, log2 ratio ≤ -1)
Conditions in all cases: compound concentration: 200 uM; treatment time: 3 h
USP42 = target: T1, USP42 (UniProt Q9H9J4)
T1 sequence (whole entry): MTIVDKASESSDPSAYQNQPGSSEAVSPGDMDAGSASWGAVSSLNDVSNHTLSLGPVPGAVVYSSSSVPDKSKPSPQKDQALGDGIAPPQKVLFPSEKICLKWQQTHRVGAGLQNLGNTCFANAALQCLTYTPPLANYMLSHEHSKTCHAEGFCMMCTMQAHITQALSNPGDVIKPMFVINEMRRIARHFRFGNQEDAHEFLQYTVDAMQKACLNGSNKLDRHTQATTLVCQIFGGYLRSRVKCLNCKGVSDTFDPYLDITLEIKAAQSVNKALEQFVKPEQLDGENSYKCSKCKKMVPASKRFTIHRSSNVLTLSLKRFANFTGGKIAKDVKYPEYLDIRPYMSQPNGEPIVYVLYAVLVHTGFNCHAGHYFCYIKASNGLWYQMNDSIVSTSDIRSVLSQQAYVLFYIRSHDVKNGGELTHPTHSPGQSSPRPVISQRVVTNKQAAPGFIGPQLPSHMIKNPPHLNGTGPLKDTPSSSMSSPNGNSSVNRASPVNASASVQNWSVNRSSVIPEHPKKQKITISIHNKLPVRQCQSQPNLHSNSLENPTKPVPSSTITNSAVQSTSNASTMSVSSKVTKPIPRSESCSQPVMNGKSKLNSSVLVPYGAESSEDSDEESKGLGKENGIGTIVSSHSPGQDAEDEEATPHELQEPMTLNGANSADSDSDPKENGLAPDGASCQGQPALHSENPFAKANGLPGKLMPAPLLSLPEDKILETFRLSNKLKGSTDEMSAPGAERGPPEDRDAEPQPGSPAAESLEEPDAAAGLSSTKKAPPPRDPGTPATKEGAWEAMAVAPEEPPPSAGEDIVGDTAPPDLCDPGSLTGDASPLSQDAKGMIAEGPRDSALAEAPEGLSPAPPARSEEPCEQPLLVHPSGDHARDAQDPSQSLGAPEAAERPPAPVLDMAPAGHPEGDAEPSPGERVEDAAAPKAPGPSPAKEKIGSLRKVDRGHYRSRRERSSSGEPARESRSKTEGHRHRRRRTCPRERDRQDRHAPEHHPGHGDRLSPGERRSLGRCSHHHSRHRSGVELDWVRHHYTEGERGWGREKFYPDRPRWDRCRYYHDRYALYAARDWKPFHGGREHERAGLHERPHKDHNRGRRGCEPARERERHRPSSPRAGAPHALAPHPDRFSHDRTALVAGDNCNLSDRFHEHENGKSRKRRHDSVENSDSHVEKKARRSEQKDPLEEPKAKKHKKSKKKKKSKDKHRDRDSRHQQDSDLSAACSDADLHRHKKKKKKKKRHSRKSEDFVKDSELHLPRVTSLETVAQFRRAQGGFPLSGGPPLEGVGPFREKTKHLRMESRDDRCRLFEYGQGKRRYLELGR
How it was run: (§1)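 Each value is an average log2 ratio of fragment to vehicle, tested by unpaired t-test. The underlying Spectronaut label-free quantities were global-median-normalised, and only proteins with ≥2 unique peptides were included. Triplicate HEK293T lysate samples (495 µg) were exposed to fragment at 200 µM or vehicle for 3 h, then to Biotin-Ahx-Ub-VS at 0.5 µM final for 1 h, before NeutrAvidin enrichment of labelled DUBs, LysC and trypsin digestion, and diaPASEF LC-MS/MS.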

USP46 = USP46 (UniProt P62068)
Chain of USP46 (P62068 whole entry): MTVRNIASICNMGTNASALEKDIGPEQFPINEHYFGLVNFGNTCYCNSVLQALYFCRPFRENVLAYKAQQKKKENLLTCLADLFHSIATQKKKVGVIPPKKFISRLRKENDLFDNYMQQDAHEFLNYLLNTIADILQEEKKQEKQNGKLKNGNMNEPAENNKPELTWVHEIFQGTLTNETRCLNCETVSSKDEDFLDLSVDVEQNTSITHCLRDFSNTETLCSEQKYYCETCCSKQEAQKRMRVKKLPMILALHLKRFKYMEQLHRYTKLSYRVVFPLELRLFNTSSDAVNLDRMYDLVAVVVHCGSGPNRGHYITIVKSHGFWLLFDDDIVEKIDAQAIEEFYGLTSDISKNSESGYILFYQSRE
How it was run: as §1

USP47 = target: T2, USP47 (UniProt Q96K76)
T2 sequence (whole entry): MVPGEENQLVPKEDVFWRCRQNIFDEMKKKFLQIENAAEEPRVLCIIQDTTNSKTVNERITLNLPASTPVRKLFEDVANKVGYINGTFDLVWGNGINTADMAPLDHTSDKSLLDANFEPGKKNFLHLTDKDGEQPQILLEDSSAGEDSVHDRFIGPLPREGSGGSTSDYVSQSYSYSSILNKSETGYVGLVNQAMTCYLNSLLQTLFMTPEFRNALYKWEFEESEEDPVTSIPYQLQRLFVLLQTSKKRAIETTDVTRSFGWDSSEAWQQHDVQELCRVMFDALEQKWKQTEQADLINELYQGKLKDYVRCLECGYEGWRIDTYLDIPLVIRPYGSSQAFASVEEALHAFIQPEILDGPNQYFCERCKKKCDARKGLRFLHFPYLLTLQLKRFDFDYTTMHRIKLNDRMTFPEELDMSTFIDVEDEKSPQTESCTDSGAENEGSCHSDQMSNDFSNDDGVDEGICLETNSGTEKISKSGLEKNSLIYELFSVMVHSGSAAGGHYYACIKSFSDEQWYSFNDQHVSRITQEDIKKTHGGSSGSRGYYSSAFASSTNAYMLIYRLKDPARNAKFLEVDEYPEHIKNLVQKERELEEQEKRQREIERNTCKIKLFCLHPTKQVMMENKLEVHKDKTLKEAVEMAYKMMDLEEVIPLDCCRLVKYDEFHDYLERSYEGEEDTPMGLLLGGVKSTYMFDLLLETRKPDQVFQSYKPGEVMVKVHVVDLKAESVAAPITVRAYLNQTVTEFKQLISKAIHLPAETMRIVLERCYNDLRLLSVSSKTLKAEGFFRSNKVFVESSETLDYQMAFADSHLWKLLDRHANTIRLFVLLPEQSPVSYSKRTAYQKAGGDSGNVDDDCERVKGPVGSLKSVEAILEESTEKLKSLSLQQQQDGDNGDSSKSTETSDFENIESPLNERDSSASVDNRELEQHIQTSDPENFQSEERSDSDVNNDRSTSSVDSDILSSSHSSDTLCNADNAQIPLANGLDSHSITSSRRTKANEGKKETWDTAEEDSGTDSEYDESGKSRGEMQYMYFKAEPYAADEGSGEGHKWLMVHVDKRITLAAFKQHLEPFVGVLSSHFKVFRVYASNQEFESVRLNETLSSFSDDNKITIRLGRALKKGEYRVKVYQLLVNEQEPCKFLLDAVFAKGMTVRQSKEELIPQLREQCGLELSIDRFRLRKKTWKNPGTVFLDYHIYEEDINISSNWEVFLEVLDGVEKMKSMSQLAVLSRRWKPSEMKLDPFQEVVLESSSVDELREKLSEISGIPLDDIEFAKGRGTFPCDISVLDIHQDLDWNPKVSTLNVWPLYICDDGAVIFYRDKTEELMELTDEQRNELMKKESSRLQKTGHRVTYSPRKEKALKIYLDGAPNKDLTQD
How it was run: as §1

USP48 = target: T3, USP48 (UniProt Q86UV5)
T3 sequence (whole entry): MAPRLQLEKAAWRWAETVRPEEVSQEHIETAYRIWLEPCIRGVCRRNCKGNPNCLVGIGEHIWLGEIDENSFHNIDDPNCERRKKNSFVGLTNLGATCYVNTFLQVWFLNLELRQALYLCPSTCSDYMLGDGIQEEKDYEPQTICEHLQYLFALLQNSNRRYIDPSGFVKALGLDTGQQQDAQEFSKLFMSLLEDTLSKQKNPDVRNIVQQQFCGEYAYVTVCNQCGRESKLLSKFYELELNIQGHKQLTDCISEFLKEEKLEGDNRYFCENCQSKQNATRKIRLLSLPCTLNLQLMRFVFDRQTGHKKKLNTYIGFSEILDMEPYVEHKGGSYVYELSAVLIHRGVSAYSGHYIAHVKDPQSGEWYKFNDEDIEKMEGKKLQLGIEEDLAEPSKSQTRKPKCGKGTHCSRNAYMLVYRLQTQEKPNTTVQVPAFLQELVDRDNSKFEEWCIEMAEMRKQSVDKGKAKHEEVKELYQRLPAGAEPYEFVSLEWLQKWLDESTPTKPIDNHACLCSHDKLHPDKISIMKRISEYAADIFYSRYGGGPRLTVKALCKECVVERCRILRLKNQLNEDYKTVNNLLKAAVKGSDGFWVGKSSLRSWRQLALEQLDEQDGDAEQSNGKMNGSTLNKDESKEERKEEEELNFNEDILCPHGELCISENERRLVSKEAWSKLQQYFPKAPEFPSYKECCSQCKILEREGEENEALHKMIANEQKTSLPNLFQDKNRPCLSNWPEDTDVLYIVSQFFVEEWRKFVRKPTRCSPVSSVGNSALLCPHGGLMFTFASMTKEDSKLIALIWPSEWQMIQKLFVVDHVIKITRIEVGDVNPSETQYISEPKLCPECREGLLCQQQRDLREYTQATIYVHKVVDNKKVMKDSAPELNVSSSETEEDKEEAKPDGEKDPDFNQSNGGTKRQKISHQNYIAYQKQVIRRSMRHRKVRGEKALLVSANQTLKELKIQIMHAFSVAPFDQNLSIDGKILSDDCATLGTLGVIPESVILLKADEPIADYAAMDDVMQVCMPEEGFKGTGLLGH
How it was run: as §1

USP5 = target: T4, USP5 (UniProt P45974)
T4 sequence (whole entry): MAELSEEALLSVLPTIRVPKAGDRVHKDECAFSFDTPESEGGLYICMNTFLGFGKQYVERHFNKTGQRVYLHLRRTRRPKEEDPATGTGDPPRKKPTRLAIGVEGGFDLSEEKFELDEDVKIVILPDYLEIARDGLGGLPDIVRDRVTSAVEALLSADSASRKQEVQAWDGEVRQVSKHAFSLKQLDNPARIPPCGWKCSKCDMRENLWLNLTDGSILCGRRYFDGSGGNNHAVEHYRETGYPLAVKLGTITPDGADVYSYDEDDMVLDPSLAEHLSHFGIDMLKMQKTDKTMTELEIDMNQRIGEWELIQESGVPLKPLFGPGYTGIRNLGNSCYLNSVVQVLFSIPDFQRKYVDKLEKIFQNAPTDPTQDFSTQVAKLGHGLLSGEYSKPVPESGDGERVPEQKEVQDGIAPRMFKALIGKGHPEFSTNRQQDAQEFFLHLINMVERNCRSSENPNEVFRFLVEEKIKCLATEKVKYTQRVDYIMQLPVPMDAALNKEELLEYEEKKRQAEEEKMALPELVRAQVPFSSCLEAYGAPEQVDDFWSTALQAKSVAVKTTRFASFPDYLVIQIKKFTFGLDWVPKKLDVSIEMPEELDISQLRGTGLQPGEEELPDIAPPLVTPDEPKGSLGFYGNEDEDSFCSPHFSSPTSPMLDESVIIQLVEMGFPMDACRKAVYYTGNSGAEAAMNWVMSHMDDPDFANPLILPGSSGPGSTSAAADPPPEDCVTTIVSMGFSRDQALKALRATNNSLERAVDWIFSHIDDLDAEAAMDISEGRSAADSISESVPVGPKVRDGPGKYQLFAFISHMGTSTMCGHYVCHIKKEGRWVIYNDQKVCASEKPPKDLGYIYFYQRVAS
How it was run: as §1

USP54 = USP54 (UniProt Q70EL1)
How it was run: as §1

USP7 = USP7 (UniProt Q93009)
Chain of USP7 (Q93009 whole entry, looked up): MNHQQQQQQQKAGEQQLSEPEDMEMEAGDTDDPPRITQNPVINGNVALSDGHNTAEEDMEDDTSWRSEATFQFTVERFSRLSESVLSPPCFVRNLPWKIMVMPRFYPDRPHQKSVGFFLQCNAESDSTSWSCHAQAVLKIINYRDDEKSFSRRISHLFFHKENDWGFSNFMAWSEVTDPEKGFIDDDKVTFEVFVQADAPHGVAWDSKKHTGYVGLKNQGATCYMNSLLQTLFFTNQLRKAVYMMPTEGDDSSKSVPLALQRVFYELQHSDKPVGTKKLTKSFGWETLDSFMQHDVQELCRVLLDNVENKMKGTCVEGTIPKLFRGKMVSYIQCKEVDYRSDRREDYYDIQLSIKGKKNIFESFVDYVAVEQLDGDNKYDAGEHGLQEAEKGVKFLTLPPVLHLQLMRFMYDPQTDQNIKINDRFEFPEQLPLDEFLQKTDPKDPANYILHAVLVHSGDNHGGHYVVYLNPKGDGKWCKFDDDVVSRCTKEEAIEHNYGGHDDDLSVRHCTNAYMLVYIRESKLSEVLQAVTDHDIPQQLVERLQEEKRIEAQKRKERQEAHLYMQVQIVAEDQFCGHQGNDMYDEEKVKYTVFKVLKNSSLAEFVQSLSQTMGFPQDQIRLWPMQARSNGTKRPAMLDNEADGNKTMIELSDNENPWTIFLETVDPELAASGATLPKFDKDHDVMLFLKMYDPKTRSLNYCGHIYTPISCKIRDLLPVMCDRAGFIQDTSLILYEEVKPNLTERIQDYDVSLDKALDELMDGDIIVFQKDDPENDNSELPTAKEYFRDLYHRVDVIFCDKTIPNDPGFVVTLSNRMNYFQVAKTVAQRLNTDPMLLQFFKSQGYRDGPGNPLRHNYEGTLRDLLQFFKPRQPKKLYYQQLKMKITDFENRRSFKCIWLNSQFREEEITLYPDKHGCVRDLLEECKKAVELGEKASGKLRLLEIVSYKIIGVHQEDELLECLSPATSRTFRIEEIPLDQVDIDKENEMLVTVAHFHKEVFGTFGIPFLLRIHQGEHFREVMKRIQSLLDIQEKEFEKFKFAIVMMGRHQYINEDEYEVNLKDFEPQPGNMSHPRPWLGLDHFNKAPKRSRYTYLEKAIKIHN
How it was run: as §1

USP8 = target: T5, USP8 (UniProt P40818)
T5 sequence (whole entry): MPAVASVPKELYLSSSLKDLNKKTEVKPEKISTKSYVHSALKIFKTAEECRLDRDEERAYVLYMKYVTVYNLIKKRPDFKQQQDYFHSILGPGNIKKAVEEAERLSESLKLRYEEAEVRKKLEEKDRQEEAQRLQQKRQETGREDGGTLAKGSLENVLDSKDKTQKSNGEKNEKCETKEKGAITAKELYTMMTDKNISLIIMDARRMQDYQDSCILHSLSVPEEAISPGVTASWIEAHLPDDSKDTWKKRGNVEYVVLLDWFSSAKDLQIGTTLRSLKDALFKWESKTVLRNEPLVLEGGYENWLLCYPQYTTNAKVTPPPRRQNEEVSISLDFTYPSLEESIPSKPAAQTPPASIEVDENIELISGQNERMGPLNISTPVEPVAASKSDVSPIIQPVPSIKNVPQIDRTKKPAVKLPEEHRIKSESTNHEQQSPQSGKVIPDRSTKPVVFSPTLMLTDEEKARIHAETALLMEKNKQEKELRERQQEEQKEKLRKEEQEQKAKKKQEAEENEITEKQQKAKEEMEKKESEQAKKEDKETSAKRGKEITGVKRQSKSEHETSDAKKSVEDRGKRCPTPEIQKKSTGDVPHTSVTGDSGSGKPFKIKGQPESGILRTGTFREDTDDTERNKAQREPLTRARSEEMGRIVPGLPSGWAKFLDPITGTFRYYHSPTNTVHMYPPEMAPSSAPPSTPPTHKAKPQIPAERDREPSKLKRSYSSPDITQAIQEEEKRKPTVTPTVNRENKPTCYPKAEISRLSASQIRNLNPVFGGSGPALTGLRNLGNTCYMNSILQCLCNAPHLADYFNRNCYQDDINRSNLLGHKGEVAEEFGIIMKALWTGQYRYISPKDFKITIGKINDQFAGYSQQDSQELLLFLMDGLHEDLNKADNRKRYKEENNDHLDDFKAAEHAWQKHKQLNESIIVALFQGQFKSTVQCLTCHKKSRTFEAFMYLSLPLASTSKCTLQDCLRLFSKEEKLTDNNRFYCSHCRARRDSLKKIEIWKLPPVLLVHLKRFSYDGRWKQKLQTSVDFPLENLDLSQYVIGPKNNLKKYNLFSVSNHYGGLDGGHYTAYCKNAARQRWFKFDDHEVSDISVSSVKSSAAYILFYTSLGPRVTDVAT
How it was run: as §1

USP9X = USP9X (UniProt Q93008)
Chain of USP9X (Q93008 whole entry): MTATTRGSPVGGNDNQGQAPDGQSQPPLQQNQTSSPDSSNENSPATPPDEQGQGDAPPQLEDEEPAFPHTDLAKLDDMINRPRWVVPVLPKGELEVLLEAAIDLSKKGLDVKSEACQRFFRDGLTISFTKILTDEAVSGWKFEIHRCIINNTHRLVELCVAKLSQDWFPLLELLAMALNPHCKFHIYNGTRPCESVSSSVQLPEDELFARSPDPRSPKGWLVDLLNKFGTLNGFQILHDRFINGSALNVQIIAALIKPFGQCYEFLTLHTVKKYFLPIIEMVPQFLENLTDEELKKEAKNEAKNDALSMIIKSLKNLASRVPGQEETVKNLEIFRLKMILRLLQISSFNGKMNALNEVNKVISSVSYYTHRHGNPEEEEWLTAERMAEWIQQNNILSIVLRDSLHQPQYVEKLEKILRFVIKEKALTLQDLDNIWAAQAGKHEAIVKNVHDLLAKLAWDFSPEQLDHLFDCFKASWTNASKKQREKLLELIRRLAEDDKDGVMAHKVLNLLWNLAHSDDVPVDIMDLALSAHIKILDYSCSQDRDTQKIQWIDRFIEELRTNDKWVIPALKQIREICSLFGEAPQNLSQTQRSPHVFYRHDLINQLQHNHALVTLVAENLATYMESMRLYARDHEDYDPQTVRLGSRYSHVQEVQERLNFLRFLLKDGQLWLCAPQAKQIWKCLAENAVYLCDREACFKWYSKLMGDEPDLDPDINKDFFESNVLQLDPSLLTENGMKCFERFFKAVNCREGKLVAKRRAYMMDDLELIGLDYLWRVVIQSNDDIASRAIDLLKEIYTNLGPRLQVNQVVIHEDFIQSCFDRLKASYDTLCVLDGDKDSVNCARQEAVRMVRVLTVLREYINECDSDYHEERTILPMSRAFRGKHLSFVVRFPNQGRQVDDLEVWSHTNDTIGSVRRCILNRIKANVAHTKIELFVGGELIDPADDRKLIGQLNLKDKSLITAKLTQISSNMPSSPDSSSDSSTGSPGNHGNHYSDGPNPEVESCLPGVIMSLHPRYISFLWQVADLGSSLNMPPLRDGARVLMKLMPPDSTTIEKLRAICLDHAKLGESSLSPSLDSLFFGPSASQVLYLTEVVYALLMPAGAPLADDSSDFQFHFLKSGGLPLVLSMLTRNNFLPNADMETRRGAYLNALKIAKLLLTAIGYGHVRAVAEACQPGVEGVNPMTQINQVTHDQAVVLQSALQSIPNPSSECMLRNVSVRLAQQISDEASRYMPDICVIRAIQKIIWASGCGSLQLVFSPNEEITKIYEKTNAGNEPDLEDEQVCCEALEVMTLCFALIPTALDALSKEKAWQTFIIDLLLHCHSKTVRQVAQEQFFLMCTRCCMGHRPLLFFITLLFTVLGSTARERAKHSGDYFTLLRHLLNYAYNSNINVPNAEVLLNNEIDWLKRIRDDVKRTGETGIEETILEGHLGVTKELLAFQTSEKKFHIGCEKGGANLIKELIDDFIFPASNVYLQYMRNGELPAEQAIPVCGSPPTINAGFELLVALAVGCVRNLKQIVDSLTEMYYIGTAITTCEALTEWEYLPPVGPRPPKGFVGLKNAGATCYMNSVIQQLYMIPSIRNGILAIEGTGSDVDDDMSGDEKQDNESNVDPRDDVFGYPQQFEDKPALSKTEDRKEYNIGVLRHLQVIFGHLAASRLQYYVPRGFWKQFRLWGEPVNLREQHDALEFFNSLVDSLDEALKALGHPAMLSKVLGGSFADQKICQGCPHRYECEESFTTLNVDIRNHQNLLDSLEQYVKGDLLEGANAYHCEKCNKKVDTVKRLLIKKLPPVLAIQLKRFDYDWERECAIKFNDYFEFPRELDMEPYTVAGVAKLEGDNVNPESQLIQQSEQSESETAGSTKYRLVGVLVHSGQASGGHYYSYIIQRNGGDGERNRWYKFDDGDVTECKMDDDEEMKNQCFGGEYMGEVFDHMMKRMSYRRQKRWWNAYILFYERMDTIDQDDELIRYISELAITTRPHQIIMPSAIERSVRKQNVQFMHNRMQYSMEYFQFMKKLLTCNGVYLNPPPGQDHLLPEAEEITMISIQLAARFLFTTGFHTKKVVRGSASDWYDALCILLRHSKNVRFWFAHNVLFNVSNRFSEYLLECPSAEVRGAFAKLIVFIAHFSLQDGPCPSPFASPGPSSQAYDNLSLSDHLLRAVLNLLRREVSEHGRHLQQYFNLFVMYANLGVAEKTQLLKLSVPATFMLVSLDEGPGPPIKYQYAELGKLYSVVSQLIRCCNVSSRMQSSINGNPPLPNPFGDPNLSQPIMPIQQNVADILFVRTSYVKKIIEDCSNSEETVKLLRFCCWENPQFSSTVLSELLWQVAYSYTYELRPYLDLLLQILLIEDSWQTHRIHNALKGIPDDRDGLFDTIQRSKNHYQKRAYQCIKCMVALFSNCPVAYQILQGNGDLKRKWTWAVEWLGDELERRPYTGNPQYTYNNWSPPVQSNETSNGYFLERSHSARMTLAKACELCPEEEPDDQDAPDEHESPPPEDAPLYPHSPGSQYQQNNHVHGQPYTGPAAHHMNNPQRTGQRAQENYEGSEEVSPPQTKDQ
How it was run: as §1

UniProt O00487 = target: UniProt O00487
Chain of UniProt O00487 (O00487 whole entry): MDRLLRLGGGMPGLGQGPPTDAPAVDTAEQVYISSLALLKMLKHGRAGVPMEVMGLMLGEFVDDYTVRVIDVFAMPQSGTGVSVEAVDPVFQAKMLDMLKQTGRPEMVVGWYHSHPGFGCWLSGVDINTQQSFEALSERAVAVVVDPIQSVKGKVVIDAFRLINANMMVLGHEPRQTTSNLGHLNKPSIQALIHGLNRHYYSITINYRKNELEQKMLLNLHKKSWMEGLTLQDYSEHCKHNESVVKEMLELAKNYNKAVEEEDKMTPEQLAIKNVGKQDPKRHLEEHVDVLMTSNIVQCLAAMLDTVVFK
How it was run: as §1

Measured: log2 ratio of Biotin-Ahx-Ub-VS probe labelling

CCN1C(=O)C2CN(C(=O)CCl)CCN2C1=O (stereo not given)
inactive: USP42 0.369 | USP46 -0.0317 | USP47 0.124 | USP48 -0.1 | USP5 0.0692 | USP54 -0.191 | USP7 -0.307 | USP8 0.0104 | USP9X -0.106 | UniProt O00487 0.00662
